Data published in the supplement of paper PMC11417369.
± gives the standard deviation of the averaged measurements. Over roughly 25,000 sequences, “ln(normalized median fluorescence intensity)” has its median near 7.9; the highest 2% begin near 11. The list comes from a sample in which the highest values are over-represented; it also holds similar and randomly drawn sequences.

Test system: PfAP2-I AP2 domain 3 (GST-tagged)
Assay: gcPBM binding intensity (ln(normalized median fluorescence intensity)); higher = stronger DNA binding
Outline: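 Binding intensity is the highest Masliner-normalised natural-log median intensity over replicate spots in either probe orientation. To obtain it, GST-tagged P. falciparum DNA-binding domains made in E. coli were incubated for 1 h on an Agilent 4 × 180k array of primer-extended double-stranded 36-bp intergenic genomic probes plus negative controls. Detection used Alexa488 anti-GST antibody with scanning at 488 nm.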

Compared with “ACAAGTTTTTTTTTATCACACACAAAAAAAAAAATA [CACACA_site8377]”, “ATAAAACGTACAATGGTGCATATAAATAATATATAT [GTGCAC_site9960]” is higher in “gcPBM binding intensity (ln)” value: 7.9 ± 0.44 for the first, 11 ± 0.52 for the second.

“AATATAAATAAAAACACACACAATGGTACATATATA [CACACA_site3671]” and “TAATTATAATAATAACGTACATATATAAAATGGTGA [XGTACX_site8434]” are within error of each other in “gcPBM binding intensity (ln)” value: 7.84 ± 0.54 for the first, 8.04 ± 0.34 for the second.

“TGTCCAATTTTTTATCGTACATAATATATAAATAAA [XGTACX_site1705]” and “TTTTCTTGATTTTGTAGTACATTTTTACGATATTTT [XGTACX_site63]” are within error of each other in “gcPBM binding intensity (ln)” value: 8.01 ± 0.33 for the first, 7.94 ± 0.55 for the second.

First: ATTTAATATCACAATATATTTTTTACCCTTATCAGC [CACACA_negctrl_site491]
Second: CATGAGGTATAAAAGGTGCAAATTAATGAGAACATT
The “gcPBM binding intensity (ln)” value of the first is lower: 7.59 ± 0.76 for the first, 11.1 ± 0.36 for the second.

Compared with CGTTGGTATTAAAAGGTGCAATGAAATAATATATTA, “TATGTATTAATGAGAACATGCAAAATAATAAACAAT [TGCATGCA_site362]” is lower in “gcPBM binding intensity (ln)” value: 10.8 ± 0.63 for the first, 8.45 ± 0.59 for the second.

“TTTTTAAAAAAACATACACACAAAAAAAAAAAAAAA [CACACA_site3935]” and “TTATATCAAGGGAATGCATGCATATCGTTTTGTATT [TGCATGCA_site327]” are within error of each other in “gcPBM binding intensity (ln)” value: 8.11 ± 0.67 for the first, 7.68 ± 0.88 for the second.

“AATATTGTATATAATAAACACACAATATTAAAAATA [CACACA_site8262]” and “TATTGTATATAATAAACACACAATATTAAAAATATA [CACACA_site1057]” are within error of each other in “gcPBM binding intensity (ln)” value: 7.57 ± 0.39 for the first, 7.4 ± 0.52 for the second.

Compared with “ACAAAAAAAAACGTGGTGCATTAATAATATTGTATA [GTGCAC_site9469]”, “TCTTATATTATATTGTGTATTAAAATTTAACTTCAA [TGCATGCA_negctrl_site565]” is lower in “gcPBM binding intensity (ln)” value: 11.7 ± 0.3 for the first, 7.83 ± 0.58 for the second.

“ACTTTTTATTTTTTACTATATATATATATATATATG [TGCATGCA_negctrl_site463]” and “TATATATTTGTTCACACACACACAAAAAAAAAAAAA [CACACA_site2475]” are within error of each other in “gcPBM binding intensity (ln)” value: 8.31 ± 0.44 for the first, 8.08 ± 0.52 for the second.

First: TATGTGCACCCATATACACACACAAATACAATGATA [CACACA_site8295]
Second: TGGGCACCCATATACACACACAAATACAATGATAAA [CACACA_site4762]
The “gcPBM binding intensity (ln)” value of the first is higher: 11.3 ± 0.85 for the first, 7.78 ± 0.28 for the second.

Compared with “GGTGCACCCATATACACACACAAATACAATGATAAA [CACACA_site1132]”, “CCCGTAAATACAAAAAGTACAAAAGTTCATCTTATA [XGTACX_site1154]” is lower in “gcPBM binding intensity (ln)” value: 9.99 ± 0.56 for the first, 7.93 ± 0.99 for the second.

First: CTGTACACTTAAACGGTGCAAAAAGAAAAAAAAGAA
Second: AATTTATTTTTAAAAAGTACATACTTAAGAAAACGA [XGTACX_site3660]
The “gcPBM binding intensity (ln)” value of the first is higher: 11 ± 0.38 for the first, 8.12 ± 0.29 for the second.

Compared with “AAAGAAAACGGACTTTGTACTTAAATATAATATAAA [XGTACX_site8585]”, GATAAAATGAGACCAGTGCATTATTAGTTGTACACC is higher in “gcPBM binding intensity (ln)” value: 7.69 ± 0.34 for the first, 11.3 ± 0.53 for the second.

“AATAAAATGAGATGTTGTACAGTTTTGATATATGCA [XGTACX_site3052]” and “CATTATTATGATAGTTGTACAATTTTTATAAAAAAT [XGTACX_site4411]” are within error of each other in “gcPBM binding intensity (ln)” value: 7.96 ± 0.19 for the first, 7.93 ± 0.35 for the second.

Compared with TAATTAATTTATTAGTTGCACTGTACCATTAGAGTA, “TTTTTATAGAATTTAACACACATTTCATATAAAAAA [CACACA_site7453]” is lower in “gcPBM binding intensity (ln)” value: 9 ± 0.11 for the first, 7.86 ± 0.47 for the second.

TAATAAAATATGTACGTGCACATAATTATACTAAAA and TACTATTATAAATATGTGCACTTCAATAATATACTA are within error of each other in “gcPBM binding intensity (ln)” value: 10.3 ± 0.18 for the first, 10.4 ± 0.11 for the second.

Compared with AAAAAAAAAAAATACGTGCACTATGATATATTATAT, “TATGATTAATTACCACAATTGACAAAAAAAAAAAAA [CACACA_negctrl_site336]” is lower in “gcPBM binding intensity (ln)” value: 11.4 ± 0.36 for the first, 8.13 ± 0.87 for the second.

Compared with “TTTTGTTACTTTTATGTGCACTTATAAAACGAACTA [GTGCAC_site9551]”, “AACTATTTTATTATATGTACTTACGAATTTATAAAA [XGTACX_site5262]” is lower in “gcPBM binding intensity (ln)” value: 11.3 ± 0.085 for the first, 7.87 ± 0.35 for the second.

Going from ATATATATTATGTGTGTGCACTTTTGTTATTATTAT to “AAAACACAATTTATTACACACATATATTATAGATTA [CACACA_site6780]”, the “gcPBM binding intensity (ln)” value falls from 9.83 ± 0.014 to 7.61 ± 0.68.

Going from “AGAATTTTAGATTTAGCACACATTTTTTTTTTTTTT [CACACA_site4081]” to GTTTTAACAAAATTAGTGCATTTATCAATTATATAA, the “gcPBM binding intensity (ln)” value rises from 8.34 ± 0.45 to 10.5 ± 0.14.

TTTTTTTTTTTTGTAGTGCAAATTAAAAATATATGT and “TTTTTTAAATTGGTAGTGCAATATGATTGAACAAAA [GTGCAC_site9715]” are within error of each other in “gcPBM binding intensity (ln)” value: 10.6 ± 0.53 for the first, 10.9 ± 0.79 for the second.

First: ATATTGAAATTAAAAAAATATATGAACAAATGATGA [CACACA_negctrl_site602]
Second: ATGATATGCAATTTAGTGCATAACAAAATTGGTATA
The “gcPBM binding intensity (ln)” value of the first is lower: 7.69 ± 0.59 for the first, 10.9 ± 0.49 for the second.

Going from “TATATAGATATGATAGTGCATTTTTAGAAAACATAA [GTGCAC_site9962]” to “AAAAAAAAAAAAAGCACACATATAAATATGAATAAA [CACACA_site1393]”, the “gcPBM binding intensity (ln)” value falls from 9.44 ± 0.14 to 8.39 ± 0.085.

“TAATTTTATATTAAAAGTACATAATAAAAACTATAA [XGTACX_site8779]” and “TAAATATATATCATCACACACACATACATAAATATA [CACACA_site183]” are within error of each other in “gcPBM binding intensity (ln)” value: 7.79 ± 0.22 for the first, 7.72 ± 0.47 for the second.

Compared with “TAATAATATAAATATGCACACAAATTATTACCCAAA [CACACA_site8805]”, “AAAAAATATACATATACACACATATGTATATATAAT [CACACA_site8676]” is lower in “gcPBM binding intensity (ln)” value: 8.97 ± 0.47 for the first, 7.57 ± 0.31 for the second.

“AATATAATATAATGCACACATAAAAAAAAAAAAATC [CACACA_site1303]” and “AAAATATAATATAATGCACACATAAAAAAAAAATCA [CACACA_site7922]” are within error of each other in “gcPBM binding intensity (ln)” value: 11 ± 0.64 for the first, 10.8 ± 0.64 for the second.

“CATATTTGCACTTTCACACATAAATATATAACTATA [CACACA_site6016]” and “GCTAAAAGTATATGCACACACATATATATGCACATA [CACACA_site1635]” are within error of each other in “gcPBM binding intensity (ln)” value: 11 ± 0.89 for the first, 10.3 ± 0.16 for the second.

First: AAAAATATAATATATGCACACATACATACATATATA [CACACA_site7915]
Second: CTTTTTTTTTTTTTTGCACACACATATATAAATATA [CACACA_site3950]
The “gcPBM binding intensity (ln)” value of the first is lower: 9.06 ± 0.057 for the first, 9.74 ± 0.042 for the second.

Compared with “GCTAAAAGTATATGCACACACATATAGATGCACATA [CACACA_site6868]”, “AATTCTTTACTATTCACACATATAAATATTCACTTT [CACACA_site4886]” is lower in “gcPBM binding intensity (ln)” value: 10 ± 0.14 for the first, 8 ± 0.7 for the second.

“AAAAATAATGCACATATATATAATATGTATATGTAT [CACACA_negctrl_site443]” and “GTGCTAAAAGTATATGCACACACATATATATGCACA [CACACA_site8472]” are within error of each other in “gcPBM binding intensity (ln)” value: 11 ± 0.6 for the first, 10.9 ± 0.55 for the second.
